Screening results from PubChem.
tim10-1 inh – growth inhibitors of tim10-1 mutant yeast, primary screen, luminescence, uHTS | S. cerevisiae tim10-1 ts strain growth, BacTiter-Glo, 24 h | inhibition, % at 20 µM | hit rate 2.2% among 330,000 | AID 463190, 2010;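 active = inhibition of at least 40%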;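 also: mutant grown at 25 °C; 0% = DMSO wells with yeast and 100% = wells holding no yeast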
tim23-1 inh – growth inhibitors of tim23-1 mutant yeast, primary screen, luminescence, uHTS; hit rate 1.3% among 330,000; inhibition, % at 20 µM; S. cerevisiae tim23-1 growth, BacTiter-Glo luminescence, 24 h;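 active = growth inhibition of the mutant yeast at or above 50%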;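 also: temperature-sensitive mutant grown at 25 °C; plate controls were DMSO-treated mutant yeast for no effect and medium wells lacking yeast for full effect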
PfHsp90 yeast 2 – growth inhibition of PfHsp90-expressing yeast, primary screen, antimalarial PfHsp90 inhibitor project, S. cerevisiae, BacTiter-Glo luminescence, single point, set 2. inhibition, % at 9.4 µM. hit rate 0.32% among 310,000. AID 504621, 2011. BacTiter-Glo ATP, 48 h; yeast lacking PDR1 and PDR3 efflux regulators;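 active = every replicate shows inhibition above about 80%, whatever the replicate mean, limit read from the data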;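 also: 0% = DMSO neutral controls and 100% = 20 µM radicicol positive controls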
TIM10 inh – growth inhibitors of isogenic TIM10 control yeast, primary screen, counter-screen for tim10-1 yeast inhibitor project, luminescence, uHTS | AID 463195, 2010 | inhibition, % at 10 µM | S. cerevisiae TIM10 strain growth, BacTiter-Glo luminescence, 24 h | hit rate 1.4% among 330,000;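 active = inhibition of 40% or more at the single tested concentration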;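 also: wild-type TIM10 isogenic control strain grown at permissive 25 °C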
B2AR ag – beta2AR agonists driving receptor internalization, primary screen, cell-based, FAP fluorogen, flow cytometry; Beta-2 adrenergic receptor (Homo sapiens), P07550; Am2.2-beta2AR cells; response, % (concentration not given with the values); hit rate 0.43% among 340,000; AID 504454, 2011;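 active = response above a set limit, near 3 SD of response in nonfluorescent compounds, cut at about 42% in these data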
Target sequence (P07550 whole entry, looked up): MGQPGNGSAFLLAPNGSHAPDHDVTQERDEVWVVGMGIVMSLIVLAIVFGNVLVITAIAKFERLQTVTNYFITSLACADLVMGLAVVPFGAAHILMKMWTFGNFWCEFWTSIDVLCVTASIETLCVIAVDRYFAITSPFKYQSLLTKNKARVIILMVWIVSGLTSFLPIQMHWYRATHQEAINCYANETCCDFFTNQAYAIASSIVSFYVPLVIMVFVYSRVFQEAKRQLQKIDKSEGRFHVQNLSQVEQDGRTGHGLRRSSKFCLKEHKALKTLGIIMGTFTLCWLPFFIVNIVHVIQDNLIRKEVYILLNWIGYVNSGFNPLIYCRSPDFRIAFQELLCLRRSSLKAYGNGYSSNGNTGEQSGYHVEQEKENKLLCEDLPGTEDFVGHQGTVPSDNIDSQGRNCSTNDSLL
tim10-1 conf – growth inhibitors of tim10-1 mutant yeast, confirmation, single concentration, luminescence, S. cerevisiae; S. cerevisiae tim10-1 ts strain growth, BacTiter-Glo, 24 h; inhibition, % at 20 µM; AID 463213, 2010; shares compounds with tim10-1 inh; hit rate 56% among 7,400;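 active = inhibition of yeast growth at or above a set limit in either of two repeat tests at 20 µM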;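 also: tim10-1 mutant grown at permissive 25 °C to find synthetic lethal compounds; 0% = DMSO yeast wells and 100% = medium wells without yeast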
tim10 confirm – growth inhibitors of wild-type TIM10 yeast, confirmation, counter-screen for tim10-1 synthetic lethality project, single concentration, luminescence, S. cerevisiae. S. cerevisiae tim10 strain growth, BacTiter-Glo luminescence, 24 h. inhibition, % at 10 µM. AID 463215, 2010. hit rate 63% among 4,600. shares compounds with TIM10 inh;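 active = inhibition of yeast growth at or above a set limit in either of two replicates at 10 µM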;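 also: this counterscreen used the strain with wild-type TIM10; 0% = yeast with DMSO and 100% = medium wells lacking yeast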
tim23-1 conf – tim23-1 mutant yeast growth inhibitors, confirmation, luminescence, single concentration; shares compounds with tim23-1 inh; S. cerevisiae tim23-1 growth, BacTiter-Glo luminescence, 24 h; inhibition, % at 20 µM; hit rate 83% among 4,400;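 active = inhibition above about 39% in either of two replicate wells at 20 µM, limit read from the data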;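 also: temperature-sensitive tim23-1 mutant grown at 25 °C; 0% = DMSO wells with yeast and 100% = medium wells without yeast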
Beta2AR ag CP1 – beta2AR agonists via receptor internalization, confirmation, cell-based, FAP fluorogen, flow cytometry, single point, cherry pick 1. shares compounds with B2AR ag. Am2.2-beta2AR cells, FAP surface receptor; stronger effect = lower value. percent response (surface receptor), % at 10 µM. hit rate 25% among 1,100. AID 540358, 2011;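 active = surface receptor percent response at or below 58%, roughly 3 SD from nonfluorescent compounds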
FAP fluor counter – fluorescence artifact in beta-2AR agonist FAP counterscreen | calls only at 10 µM | Am2.2 cells, FAP fluorogen flow cytometry; stronger effect = lower value | 1,100 tested, under 10 active | shares compounds with B2AR ag;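 active = percent response below a set limit in fluorescence channel 1 and below 50% in channel 8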
Starred values were filed as active, the others as inactive; i = inactive; x = no result shown. A selection: hits, their analogues and other compounds. The true share with any hit is near 3.8%.

SMILES | tim10-1 inh | tim23-1 inh | PfHsp90 yeast 2 | TIM10 inh | B2AR ag | tim10 confirm | others
C/C(=N\NC(=S)Nc1cccc(C)c1)c1ccccc1 | 51* | 51* | -16 | 60* | -8 | -23 | tim10-1 conf=50*;tim23-1 conf=52*
Cc1nc(-c2ccc(NC(=O)c3ccco3)cc2)cs1 | 51* | 68* | 51 | 43* | -12 | 50* | tim10-1 conf=22;tim23-1 conf=67*
COc1ccc(/C(N)=N/OC(=O)/C=C/c2ccccc2)cc1 | 62* | 80* | 17 | 61* | -2 | 68* | tim10-1 conf=41*;tim23-1 conf=72*
O=c1cc(CN2CCc3ccccc32)c2ccc(O)cc2o1 | 44* | 51* | 3 | 20 | 0 | x | tim10-1 conf=32*;tim23-1 conf=48*
Oc1c(Cl)cc(Cl)cc1C=Nc1cc(C(F)(F)F)ccc1N1CCc2ccccc2C1 | 60* | 58* | -15 | 33 | 15 | x | tim10-1 conf=36*;tim23-1 conf=59*
O=C(COC(=O)CCN1C(=O)/C(=C\C=C\c2ccccc2)SC1=S)Nc1ccc(Br)cc1 | 49* | 54* | 0 | 43* | 5 | 51* | tim10-1 conf=40*;tim23-1 conf=74*
CCOC(=O)c1nnc(-c2cccs2)nc1Oc1ccccc1C(=O)OC | 41* | 51* | 9 | 49* | 10 | 35* | tim10-1 conf=27;tim23-1 conf=50*
COc1ccccc1-c1cc(C(F)(F)F)nc(S(=O)(=O)CCCC(=O)N2CCCCC2C)n1 (stereo unspecified) | 42* | 39 | 36 | 41* | 35 | -1 | tim10-1 conf=14;Beta2AR ag CP1=66;FAP fluor counter=i
Cc1cc(C=O)sc1[B-](F)(F)F | x | x | -7 | x | -7 | x
c1ccc(-c2nc(NC3CCCC3)c3ccccc3n2)cc1 | 46* | 53* | 15 | 41* | -1 | 17 | tim10-1 conf=36*;tim23-1 conf=68*
CC1CCc2ccccc2N1CC(=O)Nc1cccc(S(=O)(=O)N2CCCC2)c1 (stereo unspecified) | 13 | 8 | x | -4 | 3 | x
O=C1NC(Cc2ccccc2)c2nc3ccc(Br)cc3c(=O)n2-c2cc(Cl)ccc21 (stereo unspecified) | 18 | 26 | x | 6 | x | x
O=C(Nc1nncs1)c1cc2c(s1)CCC2 | -3 | 19 | 29 | 5 | 2 | x
Cc1ccc(-n2cc3c(=O)n(C)c(=O)n(C)c3c2)cc1C | 25 | 22 | -7 | 16 | -4 | x
COc1cc(NC(=O)c2ccco2)c(OC)cc1NC(=O)c1cc(OC)c(OC)c(OC)c1 | 29 | 21 | x | 30 | 0 | x | Beta2AR ag CP1=126;FAP fluor counter=i
Cc1ccc(N=CC2=C(O)CC(c3ccccc3Cl)CC2=O)cc1 (stereo unspecified) | 33 | 21 | x | 24 | -4 | x
CCC1CCCCN1CC(=O)Nc1cc(C)nn1-c1nc(C)cc(C)n1 (stereo unspecified) | 27 | 33 | x | 40 | -13 | x | Beta2AR ag CP1=123;FAP fluor counter=i
CCOC(=O)n1c(=O)n(Cc2cccc(C)c2)c2ccccc21 | 51* | 59* | -39 | 35 | -5 | x | tim10-1 conf=41*;tim23-1 conf=53*
Cc1ccc2c(c1)c1ncnc(N3CCOCC3)c1n2C | 24 | 31 | x | 16 | -4 | x
Cc1ccc([N+](=O)[O-])cc1N=Nc1c(-c2ccc([N+](=O)[O-])cc2)[nH]n(C(N)=S)c1=O | x | x | -30 | x | 20 | x | Beta2AR ag CP1=101;FAP fluor counter=i
Cc1ccc(C(=O)c2ccccc2C(=O)OCC(=O)N2CCCC2)cc1 | 17 | 10 | x | 1 | 1 | x | Beta2AR ag CP1=107;FAP fluor counter=i
O=C1C(Cl)=C(NCc2cccnc2)C(=O)c2ccccc21 | 45* | 69* | 4 | 39 | 3 | x | tim10-1 conf=30;tim23-1 conf=64*
CNCCCC12CCC(c3ccccc31)c1ccccc12 | 15 | 8 | 5 | 12 | 29 | x | Beta2AR ag CP1=95;FAP fluor counter=i
S=c1[nH]nc(SCc2ccccc2)c2[nH]cnc12 | x | x | 3 | x | 9 | x
CCCCC(=O)OCc1c(-c2cccc(OC)c2)ncc2ccccc12 | 7 | 22 | -11 | -7 | -8 | x
SMILES | tim10-1 inh | tim23-1 inh | PfHsp90 yeast 2 | TIM10 inh | B2AR ag | tim10 confirm | others
CC(C)N1C(=O)/C(=C/c2nc3ccccc3c(=O)n2-c2ccccc2)c2ccccc21 | 46* | 60* | -25 | 47* | 47* | 44* | tim10-1 conf=40*;tim23-1 conf=58*;Beta2AR ag CP1=82;FAP fluor counter=i
CCOC(=O)c1cnc2ccc(OC)cc2c1Nc1ccc(N2CCN(C)CC2)cc1 | 15 | -5 | -1 | 9 | 17 | x
CCCCCc1ccc(CC(=O)Nn2c(C)nc3ccccc3c2=O)cc1 | 60* | 52* | -7 | 7 | -6 | x | tim10-1 conf=48*;tim23-1 conf=69*
CCOC(=O)c1nnc(-c2cccs2)nc1NC(C)C | 47* | 55* | 3 | 23 | -6 | x | tim10-1 conf=42*;tim23-1 conf=44*
O=C(NCCCN1CCN(CCCNC(=O)c2ccccc2F)CC1)c1ccccc1F | 4 | -5 | x | -1 | 0 | x | Beta2AR ag CP1=113;FAP fluor counter=i
O=C(COc1ccc(S(=O)(=O)N2CCOCC2)cc1)Nc1ccc(Br)cc1 | 6 | 3 | 11 | 8 | -1 | x | Beta2AR ag CP1=102;FAP fluor counter=i
Nc1c(-c2ccccc2)nc(Cl)nc1-c1ccccc1 | 24 | 11 | x | 14 | -7 | x
CCn1c(/C=C/c2ccccc2)nc2ccccc21 | 32 | 38 | 13 | 11 | -4 | x
COc1ccccc1C(=O)Oc1cc(N)n(S(=O)(=O)c2ccccc2)n1 | 40 | 26 | -20 | 29 | 6 | x | tim10-1 conf=24
Nc1ccc2oc(-c3cc(Br)ccc3Cl)nc2c1 | 54* | 59* | -3 | 41* | -13 | 36* | tim10-1 conf=41*;tim23-1 conf=55*
N/C(=N\OC(=O)CCc1ccccc1)c1ccccc1Cl | 64* | 56* | -7 | 47* | 5 | 42* | tim10-1 conf=60*;tim23-1 conf=48*
c1ccc(Nc2nc(NCc3ccco3)c3ccccc3n2)cc1 | -44 | -23 | 14 | -2 | 18 | x | Beta2AR ag CP1=80;FAP fluor counter=i
CCOC(=O)c1c2c(n(C)c1C)C(=O)C(=O)c1ccc(Br)cc1-2 | 57* | 56* | x | 66* | -2 | 44* | tim10-1 conf=27;tim23-1 conf=47*
CSc1nc2ccc(NS(=O)(=O)c3ccc(Cl)s3)cc2s1 | 44* | 58* | -57 | 47* | 4 | 44* | tim10-1 conf=32*;tim23-1 conf=78*
Cc1ccccc1C(=O)Oc1ccc2ccc(O)cc2c1 | 49* | 51* | -25 | 34 | -5 | x | tim10-1 conf=46*;tim23-1 conf=49*
O=[N+]([O-])c1c(C(Cl)Cl)nn(-c2ccc(Cl)cc2)c1N1CCCCC1 | 44* | 64* | -15 | 56* | 35 | 41* | tim10-1 conf=62*;tim23-1 conf=67*
